# Screens as filed in PubChem BioAssay.
# FBPA Giardia inh = blocks Giardia fructose-bisphosphate aldolase activity | A8B2U2 | purified Giardia FBPA | Potency, µM (series often up to 59.6 µM), for inactives: top-dose activity, negative = inhibition, usual class: inhibitors | hit rate 0.71% among 290,000 | AID 2451; note: potency is the fitted concentration of half-maximal effect; nearly all actives have a fitted effect of over 55% in size
# Target sequence (A8B2U2 whole entry, looked up): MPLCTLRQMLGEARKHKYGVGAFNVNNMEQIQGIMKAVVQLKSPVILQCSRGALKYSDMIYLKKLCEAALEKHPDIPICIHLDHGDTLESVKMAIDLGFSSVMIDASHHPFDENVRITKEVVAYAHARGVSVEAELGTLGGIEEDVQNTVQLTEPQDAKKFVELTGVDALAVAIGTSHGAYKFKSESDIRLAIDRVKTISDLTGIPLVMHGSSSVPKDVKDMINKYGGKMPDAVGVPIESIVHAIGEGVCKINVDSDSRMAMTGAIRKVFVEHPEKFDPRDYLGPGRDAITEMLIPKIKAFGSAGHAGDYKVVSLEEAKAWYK
#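 Giardia FBPA (40 nM reagent) was preincubated 10 min at RT with compound (up to 57.5 uM final), then substrate plus GAPDH/TPI/NAD/arsenate coupling system with diaphorase/resazurin was added; resorufin fluorescence (525/598 nm) was read after 20 min.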
# Vaccinia mCherry = inhibitors of vaccinia virus infection (mCherry reporter signal) | hit rate 0.63% among 310,000 | Vaccinia virus mCherry reporter infection, fluorescence | Potency, µM (series often up to 36.5 µM), for inactives: at the top dose activity change, negative = inhibition, usual class: inhibitors | AID 720579; calls by dose curve; tested in A549 cells; note: potency is the fitted concentration of half-maximal effect; nearly all actives have a fitted effect of over 35% in size
# FMDV inh = blocks foot and mouth disease virus; FMDV antiviral cell-based qHTS; hit rate 1.2% among 410,000; AID 1159524; Potency, µM (highest dose often 57.9 µM), inactives show at the top dose activity change, negative = inhibition, hits mostly inhibitors; calls by dose curve; tested in HEK293T cells; note: read-out not given here; potency is the fitted concentration of half-maximal effect; nearly all actives have a fitted effect of over 45% in size
# HCMV inh = inhibitors of human cytomegalovirus; HFF cells, HCMV-luciferase reporter, 72 h; active compounds read low; AID 1259415; activity change, negative = inhibition, % at 57.5 µM; hit rate 4.5% among 410,000; in the data active = activity change below about -60%; inconclusive = no clear call, values can overlap the other calls; inactive = above about -39%
#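 Compounds were evaluated in HFFs infected with an HCMV luciferase reporter virus (MOI 1 PFU/cell). Luciferase in lysates collected 72 h post infection served as the replication measure.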
# Vaccinia Venus = inhibitors of vaccinia virus (Venus reporter); Potency, µM (top dose mostly 36.5 µM), inactives show at the top dose activity change, negative = inhibition, most hits filed as inhibitors; Vaccinia virus Venus reporter expression, fluorescence; AID 720580; hit rate 0.46% among 330,000; calls by dose curve; tested in A549 cells; note: potency is the fitted concentration of half-maximal effect; nearly all actives have a fitted effect of over 30% in size
# HCV inhibitor = blocks hepatitis C virus | AID 651820 | hit rate 3.4% among 340,000 | Huh7.5.1 HCVcc-Cre infection, luciferase reporter, 44 h | Potency, µM (top dose mostly 41.8 µM), for the others: at the top dose activity change, negative = inhibition, hits mostly inhibitors; note: potency is the fitted concentration of half-maximal effect
#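 Compounds are dispensed onto cells plated 4 h earlier at 1,000 per well, with HCVcc-Cre virus (about 0.5 moi) added next. Following 44 h of culture, luminescent signal is measured for 15 sec after 15 min with substrate at room temperature.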
# * = called active by the depositor; i = inactive; u = inconclusive; x = no result shown; ! = not confirmed by another sample. Shown are actives, neighbours in structure and some others; about 7.5% of the full set was active somewhere. Unless noted, calls come from the whole dose curve; as a rule, active = well fitted curve in the direction sought with a large enough effect; inconclusive = small, poorly fitted or top-dose-only effect, or another doubt; inactive = no such curve, though single readings can be large; an effect the other way counts as inactive or inconclusive. % is set by controls: 0 for no effect and ±100 for the full control effect.
SMILES,FBPA Giardia inh,Vaccinia mCherry,FMDV inh,HCMV inh,Vaccinia Venus,HCV inhibitor
CCC[C@H]1[C@@H](NC(=O)NCc2ccco2)CC[C@@]23CCCN2C(=O)CCC[C@@H]13,x,x,x,-22,x,x
COCCNC(=O)C1(C)CCCN(C(=O)c2cccc(OC(F)(F)F)c2)C1 (stereo not given),x,32%,-7%,-31,-7%,x
Cc1cc(C)c(NC(=O)Nc2ccccc2)c(C)n1,x,x,-24%,-16,x,5%
C=C1C(=O)O[C@H]2[C@H]1[C@@H](O)CC(=C)[C@@H]1CC(=O)[C@@H](C)[C@H]21,-4%,u,22µM*,x,-20%,u
COc1cc(OC)c(OC)cc1CNC(=O)c1cc(S(=O)(=O)N2CCOCC2)ccc1F,x,x,-14%,-29,x,-5%
O=C(Nc1cc(Sc2nc3ccccc3s2)cc([N+](=O)[O-])c1)c1ccccc1F,-5%,-21%,-11%,1,u,10µM*
COC(=O)[C@@]1(Cc2ccc(OC)cc2)[C@@H]2C(=CC(=O)[C@H]2CC(=O)C(=O)N(C)C)CN1C(=O)c1ccccc1,-7%,i,25µM*,-80*,u,13µM*
O=C(c1ccc(Cl)cc1)c1c[nH]c(C(=O)NNc2cccc(Cl)n2)c1,-2%,u,-19%,-24,11µM*,-8%
COc1ccccc1CNC(=O)Cn1c(=O)nc(-c2ccccc2)c2ccccc21,x,-14%,5%,13,-7%,x
COc1ccccc1CC(=O)Nc1ccc2nc(N3CCC(C)CC3)cc(C)c2c1,x,-9%,0%,-7,-18%,x
Cc1ccccc1OCC(O)Cn1c(=N)n(CCN2CCCCC2)c2ccccc21 (stereo not given),x,u,u,-92*,u,x
O=C(Nc1nc(-c2ccccn2)cs1)C1COc2ccccc2O1 (stereo not given),u,u,-18%,-83*,u,35µM*
CC(C)(C)c1ccc(C(=O)Nc2cccc(C(=O)N3CCOCC3)c2)cc1,-17%,x,-20%,u,x,5.6µM*
Cc1ccc(S(=O)(=O)N(C)c2ccc(C(=O)NCc3ccccc3F)cc2)cc1,x,-8%,-4%,-4,-14%,u
CCCCc1c(-c2ccc(F)cc2)ncn1CCc1ccccc1OC,x,-25%,25µM*,-62*,u,x
Cc1ccc(S(=O)(=O)N2CCCCC2)cc1C(=O)Nc1ccc(N2CCOCC2)cc1,-2%,-25%,-21%,-33,-24%,u
CCOC(=O)Cn1c(=O)n(-c2cccc(Cl)c2)c2nc(-c3ccccc3Cl)nc(C(N)=O)c21,x,i,-21%,-12,-1%,x
CC(C)COC(=O)C(C)Nc1n[nH]c(=S)[nH]c1=O (stereo not given),0%,-8%,0%,-17,u,4%
O=C(N/N=C/c1c[nH]c2ccccc12)c1cc(-c2ccc3ccccc3c2)n[nH]1,0%,u,-22%,-19,u,10µM*
COc1ccc(/C=N/NC(=O)c2ccc(CN3C(=O)c4cccc5cccc3c45)cc2)cc1O,u,x,-4%,-26,x,u
O=C(c1ccncc1)c1ccc(N2CCN(C3CC(=O)N(Cc4cccs4)C3=O)CC2)cc1 (stereo not given),0%,x,25µM*,0,x,u
O=C(CN1CCN(S(=O)(=O)c2ccc(Br)cc2)CC1)N/N=C/c1ccc(Cl)c([N+](=O)[O-])c1,6%,-20%,-15%,-25,-20%,11µM*
N=c1ccn(Cc2cccc(F)c2)cc1,-1%,u,u,u,-27%,3.2µM*
COc1cc(Cc2nc3ccccc3n2C(C)c2nc3ccccc3[nH]2)cc(OC)c1 (stereo not given),x,0%,-14%,-8,8%,x
COc1ccc(N(CC(=O)N2CCN(c3ccc(Cl)cc3)CC2)S(=O)(=O)c2c(C)n[nH]c2C)cc1,-3%,i,-1%,-73*,-23%,u
SMILES,FBPA Giardia inh,Vaccinia mCherry,FMDV inh,HCMV inh,Vaccinia Venus,HCV inhibitor
O=C(c1ccc(S(=O)(=O)Cc2ccccc2F)c([N+](=O)[O-])c1)N1CCCCCC1,-1%,u,u,u,-13%,u
CCC(=O)N(Cc1cc(=O)[nH]c2ccccc12)c1ccccc1,6%,-18%,-1%,5,-19%,9%
CN1CCc2c(sc3nc(NCCO)n(-c4cccc(Cl)c4)c(=O)c23)C1,-10%,x,20%,-39,x,4%
C[C@@H]1O[C@@H](O[C@H]2C[C@@H](O)[C@]3(CO)[C@H]4[C@H](O)C[C@]5(C)[C@@H](C6COC(=O)C6)CC[C@]5(O)[C@@H]4CC[C@]3(O)C2)[C@H](O)[C@H](O)[C@H]1O (stereo not given in full),8%,1.1µM*,u,-97*,1.1µM*,1µM*!
Cc1ccc(C)c(N2CCN(C(=O)c3cccc(-n4c(C)nc5cccnc54)c3)CC2)c1,x,-25%,25µM*,0,-21%,x
O=C(NCC(O)c1ccccc1)c1cccs1 (stereo not given),17%,x,41%,32,x,18%
COc1ccc(CC2(CO)CCN(CC3=Cc4cc(Cl)ccc4OC3)CC2)cc1,2%,u,u,u,u,4.5µM*
O=C(OCc1nnc(-c2ccccc2)o1)c1cn(-c2ccccc2)nc1-c1ccccc1,0%,x,-19%,-1,-16%,11µM*
CC1(C(=O)Nc2ccc3[nH]ncc3c2)CCN1C(=O)C1(c2ccccc2)CC1 (stereo not given),x,-7%,-16%,-98*,-3%,x
CCN(C(=O)COC(=O)c1cc2ccccc2cc1OC)c1c(N)n(Cc2ccccc2)c(=O)[nH]c1=O,x,x,u,11,x,-18%
Cc1ccc(C)c(Nc2nn3c(=O)c4ccc(C(=O)NCCc5ccccc5)cc4nc3s2)c1,x,u,0%,9,u,x
Cc1cc(=O)c2c(ccc3c(=O)cc(C)[nH]c32)[nH]1,x,x,x,2,x,x
CC(C)C(C)(C#N)NC(=O)CSc1nc2scc(-c3ccco3)c2c(=O)n1-c1ccccc1 (stereo not given),-4%,-17%,-7%,-17,-8%,u
O=c1cnn(-c2ccc(Cl)cc2Cl)c(-c2ccccc2)c1,-3%,-18%,2%,78,-9%,u
CCN(c1ccc(OC)cc1)S(=O)(=O)c1csc(C(=O)N2CCCC2)c1,23%,x,-19%,u,x,-20%
Cc1nc(Nc2nc(CSc3nc4ccccc4[nH]3)cc(=O)[nH]2)nc2ccccc12,-4%,10µM*,u,-103*,10µM*,u
COc1ccccc1CN1CCCCCC1,u,i,-28%,11,-15%,2%
COc1cc(NS(=O)(=O)c2ccc(NC(C)=O)cc2)nc(OC)n1,0%,i,-3%,67,-14%,21%
O=C(Cc1ccc(F)cc1)N1CCOCC1,7%,-11%,0%,-7,-15%,15%
